Bioassay records: PubChem, National Center for Advancing Translational Sciences (NCATS)
A selection: hits, their analogues and other compounds. The true share with any hit is near 2.6%.
BRCA1 expr act – BRCA1 expression activation; MCF7-BRCA1-FFLuc reporter, luminescence, 48 h; response scale: scaled: vehicle 0%, 10 µM genistein 100%; Potency, µM (doses to about 46.1 µM), without a hit: top-dose activation, actives largely listed as activators; 380,000 compounds, 1.1% hits; AID 624202; note: nearly all actives have a fitted effect of over 80% in size
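Activators of BRCA1 expression were detected as increased firefly luciferase luminescence in engineered MCF7 cells after 48 h compound incubation. Signals were scaled to genistein 10 microM as full activation.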
GLP1R cytotox – cytotoxic in the GLP-1 receptor inverse agonist counter-screen. HEK293 cAMP-luciferase reporter cells, luminescence, 24 h. Potency, µM (doses to about 38.3 µM), inactives show at the highest dose activity change, negative = inhibition, usual class: inhibitors. 410,000 compounds, 0.13% hits. AID 624418;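 note: loss of luciferase light is scored as toxicity; % is set by controls: 0 for no effect and ±100 for the full control effect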
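Luminescence readout: signal drop marks cytotoxicity. Plated cells grew 12 h at 37 °C, 5% CO2, received 23 nL compound for 24 h, then got luciferase reagent, read after 12 min at RT.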
GLP-1R inv ag – inverse agonists of human GLP-1 receptor; P43220; HEK293 GLP-1R CRE-luciferase, luminescence, 24 h; GLP-1R form is constitutively active; Potency, µM (doses to about 38.3 µM), for inactives: at the highest dose activity change, negative = inhibition, most hits filed as inhibitors; 410,000 compounds, 1.6% hits; AID 624417; note: % is set by controls: 0 for no effect and ±100 for the full control effect; nearly all actives have a fitted effect of over 55% in size
Target sequence (P43220 whole entry, looked up): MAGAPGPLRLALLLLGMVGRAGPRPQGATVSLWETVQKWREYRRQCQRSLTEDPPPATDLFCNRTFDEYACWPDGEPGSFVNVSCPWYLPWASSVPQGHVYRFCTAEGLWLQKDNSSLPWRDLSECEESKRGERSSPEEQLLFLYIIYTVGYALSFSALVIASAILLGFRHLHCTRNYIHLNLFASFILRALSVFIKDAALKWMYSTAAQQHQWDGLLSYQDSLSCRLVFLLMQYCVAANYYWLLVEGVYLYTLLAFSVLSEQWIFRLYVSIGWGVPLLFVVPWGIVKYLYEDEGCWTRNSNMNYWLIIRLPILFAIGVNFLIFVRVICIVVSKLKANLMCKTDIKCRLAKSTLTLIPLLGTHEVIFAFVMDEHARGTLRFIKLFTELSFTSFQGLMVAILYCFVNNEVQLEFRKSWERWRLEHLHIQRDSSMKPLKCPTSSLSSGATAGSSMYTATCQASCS
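HEK293 cells stably co-expressing a cAMP-responsive luciferase reporter and constitutively active GLP-1R were seeded, incubated 12 h, then exposed to compounds for 24 h at 37 C. Luminescence was read 12 min after detection reagent; inverse agonists lower signal.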
GLP1R ag – activates the human GLP-1 receptor; P43220; HEK293 GLP-1R CRE-luciferase, luminescence, 4-6 h; cells express a hypersensitive GLP-1R form; Potency, µM (series often up to 45.6 µM), for the others: at the top dose activation, actives largely listed as activators; 380,000 compounds, 0.007% hits; note: % of control where 0% means no effect
Active calls of the source: *; ? = inconclusive; · = no result shown; [ ] = dose if it differs, or a comment. Calls come from the whole dose curve; as a rule, active = well fitted curve in the direction sought with a large enough effect; inconclusive = small, poorly fitted or top-dose-only effect, or another doubt; inactive = no such curve, though single readings can be large; an effect the other way counts as inactive or inconclusive. Potency is the fitted concentration of half-maximal effect.

SMILES | BRCA1 expr act | GLP1R cytotox | GLP-1R inv ag | GLP1R ag
CC1=Nc2ccccc2/C1=C/c1sc(=N)n(-c2nccs2)c1O | -51.3% | ? | 2.51µM* | 2.8%
CC1CCCCC1NCC(=O)Nc1ccccc1-c1ccccc1 (centres undefined) | -21.6% | -0.2% | 4.47µM* | 4.9%
O=c1cnn(Cc2ccc(Cl)c(Cl)c2)c2ccccc12 | -38.7% | ? | ? | 14.9%
CCCCCCN(C(=O)CCCCCN1C(=O)NC(c2ccc([N+](=O)[O-])cc2)C(C(=O)OCc2ccccc2)=C1C)C(C(=O)NCCCC)C1CCCCC1 (centres undefined) | 0.0% | -4.7% | 5.5% | 7.2%
CCC1Sc2ccc(S(=O)(=O)CCC(=O)Nc3cc(C)ccn3)cc2NC1=O (centres undefined) | -24.5% | -15.6% | -1.7% | 1.8%
Cc1ccc(S(=O)(=O)N2CCCC(c3nc4c(nnn4Cc4ccc(OC(F)(F)F)cc4)c(=O)[nH]3)C2)cc1 (centres undefined) | · | 14.5% | 5.1% | ·
Cc1ccc2nc(CN3CCN(S(=O)(=O)c4ccc(F)cc4)CC3)oc2c1 | · | 2.0% | -1.1% | ·
Cc1ccc(-c2cc(C(=O)Nc3cc(C)ccc3O)no2)cc1 | 1.12µM* | 1.7% | 1.7% | 16.8%
Cc1ccc(C(=O)CCC(=O)NCc2ccccc2)cc1 | -6.5% | 6.5% | -5.1% | -1.9%
CCN(Cc1ccccc1)C(=O)c1cccc(S(=O)(=O)N2CCN(Cc3ccccc3)CC2)c1 | -28.0% | 9.2% | ? | 1.5%
Cc1cccc(CNC(=O)C2CCN(c3nc4ccc(Cl)cc4[nH]3)CC2)c1 | · | -5.2% | ? | ·
COC(=O)c1ccc(COC(=O)CNC(=O)c2ccc(OC)cc2)cc1 | 5.01µM* | 1.0% | 58.9% | 3.3%
N#Cc1ccccc1S(=O)(=O)N1CCC(C(=O)NCc2ccccc2CN2CCCC2)CC1 | -1.4% | 4.3% | ? | -2.8%
CCNC(=S)Nc1scc(-c2ccccc2)c1C(=O)OCC | -26.3% | 10µM* | ? | 0.0%
O=C(/C=C/c1ccccc1Cl)Nc1ccncc1 | 8.4% | -8.2% | 26.8% | -0.2%
Cc1cccc(-c2noc(-c3cc(C(C)C)[nH]n3)n2)c1 | · | -4.2% | ? | ·
CCc1ccc(NC(=O)CSc2ncc(S(=O)(=O)c3cc(C)ccc3C)c(=O)[nH]2)cc1 | 4.7% | -5.7% | -0.6% | -4.0%
O=c1c(S(=O)(=O)c2ccccc2)cn(Cc2ccc(F)cc2)c2cc(N3CCCC3)c(F)cc12 | · | -12.6% | -5.7% | ·
CC(C(=O)O)c1ccc(N2Cc3ccccc3C2=O)cc1 (centres undefined) | -33.7% | 2.3% | 6.31µM* | -10.6%
COc1cc(C(=O)N/N=C/c2ccc(OC(=O)c3cccc(C)c3)c(OC)c2)ccc1O | 9.5% | -29.3% | -2.5% | -3.5%
CCOCCN1CCN(C(=O)CN2CCCC2=O)CC1 | -13.3% | -2.1% | 4.2% | -1.8%
Cc1ccc(NC(=O)C2(c3ccc([N+](=O)[O-])cc3)CCCC2)cc1 | -2.5% | -25.0% | 10µM* | -2.2%
O=C(Cn1cnc2ccccc2c1=O)Nc1ccc2c(c1)OCCO2 | 3.16µM* | 2.9% | 6.4% | -9.4%
O=C(Oc1c(Br)cc(C(=S)N2CCOCC2)cc1Br)c1ccc(Cl)cc1 | -38.5% | ? | 10µM* | -7.7%
Cc1cccc(N2CCN(c3cc(C)nc4c(-c5ccc(Cl)cc5)c(C)nn34)CC2C)c1 (centres undefined) | · | -0.3% | -1.2% | ·
SMILES | BRCA1 expr act | GLP1R cytotox | GLP-1R inv ag | GLP1R ag
COc1ccccc1C1c2[nH]c3ccccc3c2C[C@H]2C(=O)N(C3CCN(Cc4ccccc4)CC3)CC(=O)N12 (some centres undefined) | -42.5% | -7.4% | 5.62µM* | -1.1%
Cn1c(=O)n(CCOc2ccccc2Cl)c2ccccc21 | 5.01µM* | -10.7% | 10.5% | 29.8%
OCCn1c(-c2ccc3c(c2)OCO3)csc1=Nc1ccccc1 | -51.4% | -29.1% | 3.55µM* | -1.8%
Cc1cc(OCCN2CCC(Cc3ccccc3)CC2)ccc1[N+](=O)[O-] | 1.0% | ? | 11.2µM* | -5.0%
COc1ccc(N(C(=O)c2ccccc2C)S(=O)(=O)c2ccc(C)cc2)cc1 | · | -2.5% | 10µM* | ·
CCOc1ccc(S(=O)(=O)NCC(=O)OCc2nnc(-c3ccccc3)o2)cc1 | 6.7% | 1.9% | 3.0% | -0.9%
O=C(OC(c1ccccc1)c1nccc2ccccc12)c1cccc([N+](=O)[O-])c1 (centres undefined) | 7.08µM* | ? | ? | ?
COc1ccccc1-c1cc(C(F)(F)F)nc(S(=O)(=O)CCCC(=O)Nc2ccccc2F)n1 | · | -22.7% | 6.3% | ·
CCC(=O)c1ccc(OCc2ccc(C(=O)c3ccccc3)cc2)cc1 | -9.5% | 17.7% | 10µM* | -0.3%
CCCOC(=O)/C(=C\C=C\c1ccccc1)NC(=O)c1ccccc1 | 11.6% | 9.7% | 2.51µM* | 21.6%
Cc1ccc(N(CC(=O)N2CCc3ccccc32)S(=O)(=O)c2cccs2)cc1 | -12.4% | 4.3% | 10µM* | 0.4%
CCN1C/C(=C/c2ccc(OC)c(O)c2)C(=O)/C(=C/c2ccc(OC)c(O)c2)C1 | -63.8% | ? | ? | 2.9%
CC(C)COc1ccc(C(=O)N(CC(=O)Nc2ccccc2C(F)(F)F)Cc2ccco2)cc1 | -56.6% | ? | 4.47µM* | 10.8%
Cc1nc2ccccn2c1C(=O)CSc1cccc(Cl)c1 | 30.1% | -2.7% | ? | 26.6%
CC(C)(C)n1ncc2c(=O)n(CC(=O)c3ccccc3)cnc21 | 12.6µM* | -9.8% | -16.6% | 7.5%
CCN=C1S/C(=C\c2cn(CC)c3ccccc23)C(=O)N1CC | -6.3% | -9.3% | ? | 14.1µM*
Cn1c(Oc2ccccc2)nc2c1c(=O)n(Cc1ccc(Cl)cc1Cl)c(=O)n2C | · | -0.3% | -0.4% | ·
CCOCCc1nn2c(=O)cc(COC(=O)c3ccccc3Br)nc2s1 | · | 2.6% | 4.4% | ·
Nc1nc(-c2ccc3c(c2)CCCC3)cs1 | 3.16µM* | -3.5% | ? | -0.5%
O=c1c2ccccc2nc(SCc2ccccc2)n1Cc1ccco1 | -33.4% | 18.2% | 11.2µM* | 9.1%
CN(C)S(=O)(=O)c1cccc(NC(=S)NN=C(Cc2ccccc2)Cc2ccccc2)c1 | -20.8% | ? | -18.3% | -3.8%
CC(/C=N/N1CCN(c2ccccc2)CC1)=C\c1ccco1 | 6.31µM* | -13.4% | -6.6% | -10.2%
CCOC(=O)c1c(-c2ccccc2)csc1NC(=S)NC | -16.6% | ? | -0.9% | 2.8%
CSc1ncc(Cl)c(C(=O)NCc2cccnc2)n1 | -0.1% | 0.2% | 8.5% | 5.4%
Cc1nc2ccccc2c(=O)n1/N=C/c1ccc(O)cc1O | 14.5% | 0.4% | 45.8% | -9.3%
SMILES | BRCA1 expr act | GLP1R cytotox | GLP-1R inv ag | GLP1R ag
COc1cccc(N2CCN(c3ncnc4c3[nH]c3ccc(F)cc34)CC2C)c1 (centres undefined) | -83.4% | 3.16µM* | ? | -53.8%
Cc1ncoc1C(=O)N1CCc2c([nH]c3ccccc23)C1C(C)(C)C (centres undefined) | -29.2% | 1.6% | -27.3% | 1.6%
Cc1[nH][nH]c(=O)c1C(c1c(C)[nH][nH]c1=O)c1cn(Cc2ccc(F)cc2)c2ccccc12 | -23.6% | ? | 2µM* | 10.8%
O=C1CN(C(=O)c2ccc(Br)o2)C(c2ccccc2)c2cc(F)ccc2N1 (centres undefined) | -39.8% | -26.9% | 7.94µM* | 6.2%
CCN(CC)c1ccc2cc(S(=O)(=O)c3ccc(Cl)cc3)c(=O)oc2c1 | -25.1% | 319.6% | 10µM* | 9.6%
COc1cccc(-c2nnc(-c3ccc4ccccc4c3)o2)c1 | ? | -9.9% | ? | 4.0%
O=C1CSC(=Nc2ccc(Cl)cc2)N1Cc1ccco1 | -1.5% | 16.6% | 8.91µM* | 13.8%
